# Measurements as given in PubChem BioAssay.
# Inconclusive results are not listed. Calls of active or inactive are those of the source.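 The calls were made as follows: active = cell viability at or below a set limit in both duplicate runs, the limit being the all-compound median minus 4 SD (cut at about 23% in these data, passing the limit was not always enough); inconclusive = no clear call, values can overlap the other calls; inactive = the rest.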
# Assay: growth suppression of beta-catenin knockout HCT116, pilot screen, human colon tumor cells (AID 823);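 also: 0% = wells killed by 20 µM Hyamine and 100% = untreated DMSO cell wells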
# Conditions: CellTiter-Glo, 60 h, at 10 µM, active compounds read low
row,SMILES,viability
1,COc1ccccc1N=Cc1c(O)n(C)c(=O)n(C)c1=O,87.1% (inactive)
2,COc1ccc(N2C(=O)CC(N3CC=C(c4ccccc4)CC3)C2=O)cc1 (configuration not stated),101% (inactive)
3,Cc1ccc2occ(CN3CC4CC(C3)c3cccc(=O)n3C4)c(=O)c2c1 (configuration not stated),98.5% (inactive)
4,Cc1cc(OCC(=O)OC(C)(C)C)c2c3c(c(=O)oc2c1)CCC3,88.2% (inactive)
5,O=C(c1ccccc1)c1cn(CC(=O)N2CCCC2)c2ccccc12,102% (inactive)
6,CC12CN3CC(C)(CN(C1)P3(=O)Oc1ccccc1)C2=O (configuration not stated),101% (inactive)
7,COc1ccc(C2C(C(=O)N3CCC4(CC3)OCCO4)c3cc(OC)c(OC)cc3C(=O)N2C)cc1 (configuration not stated),98% (inactive)
8,c1ccc2sc(C3CCCNC3)nc2c1 (configuration not stated),97.6% (inactive)
9,CCOC(=O)C1CCN(/C=C2/C(=O)NC(=O)N(c3ccc(OCC)cc3)C2=O)CC1,98% (inactive)
10,c1cncc(C2CCCCN2Cc2ccc3c(c2)OCO3)c1 (configuration not stated),95.2% (inactive)
11,COc1cc2c(cc1OC)-c1c(OC)c(OC)cc3c1C(C2)N(C)CC3 (configuration not stated),73.6% (inactive)
12,O=C(O)c1cc2ccccc2oc1=O,103% (inactive)
13,O=c1c2ccccc2nc(-c2ccco2)n1-c1ccccn1,107% (inactive)
14,Cc1cccnc1-n1c(-c2ccco2)nc2ccccc2c1=O,100% (inactive)
15,Nc1ccc(S(=O)(=O)N2CC3CC(C2)c2cccc(=O)n2C3)cc1 (configuration not stated),101% (inactive)
16,O=C(CN1CC(c2ccccc2)CC1=O)Nc1cccc(F)c1 (configuration not stated),98.3% (inactive)
17,CN(C)C1(c2nnnn2-c2ccc(Cl)cc2)CCCCC1,86.2% (inactive)
